Screening results deposited in PubChem by Center for Chemical Genomics, University of Michigan.
Many of the other results were omitted from the sample, so hits are more common in it than they were.
Dicer inh – inhibitors of Dicer pre-microRNA processing, primary screen, biochemical, cat-ELCCA, chemiluminescence. z-score at 25 µM. AID 1347074, 2019. cat-ELCCA pre-miR-21 Dicer processing; stronger effect = higher value. 6% of 47,000 active; in the data active = z-score above about 3, passing the limit was not always enough;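 note: higher signal means more uncleaved substrate so more Dicer inhibition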
Target sequence (Q9UPY3 whole entry, looked up): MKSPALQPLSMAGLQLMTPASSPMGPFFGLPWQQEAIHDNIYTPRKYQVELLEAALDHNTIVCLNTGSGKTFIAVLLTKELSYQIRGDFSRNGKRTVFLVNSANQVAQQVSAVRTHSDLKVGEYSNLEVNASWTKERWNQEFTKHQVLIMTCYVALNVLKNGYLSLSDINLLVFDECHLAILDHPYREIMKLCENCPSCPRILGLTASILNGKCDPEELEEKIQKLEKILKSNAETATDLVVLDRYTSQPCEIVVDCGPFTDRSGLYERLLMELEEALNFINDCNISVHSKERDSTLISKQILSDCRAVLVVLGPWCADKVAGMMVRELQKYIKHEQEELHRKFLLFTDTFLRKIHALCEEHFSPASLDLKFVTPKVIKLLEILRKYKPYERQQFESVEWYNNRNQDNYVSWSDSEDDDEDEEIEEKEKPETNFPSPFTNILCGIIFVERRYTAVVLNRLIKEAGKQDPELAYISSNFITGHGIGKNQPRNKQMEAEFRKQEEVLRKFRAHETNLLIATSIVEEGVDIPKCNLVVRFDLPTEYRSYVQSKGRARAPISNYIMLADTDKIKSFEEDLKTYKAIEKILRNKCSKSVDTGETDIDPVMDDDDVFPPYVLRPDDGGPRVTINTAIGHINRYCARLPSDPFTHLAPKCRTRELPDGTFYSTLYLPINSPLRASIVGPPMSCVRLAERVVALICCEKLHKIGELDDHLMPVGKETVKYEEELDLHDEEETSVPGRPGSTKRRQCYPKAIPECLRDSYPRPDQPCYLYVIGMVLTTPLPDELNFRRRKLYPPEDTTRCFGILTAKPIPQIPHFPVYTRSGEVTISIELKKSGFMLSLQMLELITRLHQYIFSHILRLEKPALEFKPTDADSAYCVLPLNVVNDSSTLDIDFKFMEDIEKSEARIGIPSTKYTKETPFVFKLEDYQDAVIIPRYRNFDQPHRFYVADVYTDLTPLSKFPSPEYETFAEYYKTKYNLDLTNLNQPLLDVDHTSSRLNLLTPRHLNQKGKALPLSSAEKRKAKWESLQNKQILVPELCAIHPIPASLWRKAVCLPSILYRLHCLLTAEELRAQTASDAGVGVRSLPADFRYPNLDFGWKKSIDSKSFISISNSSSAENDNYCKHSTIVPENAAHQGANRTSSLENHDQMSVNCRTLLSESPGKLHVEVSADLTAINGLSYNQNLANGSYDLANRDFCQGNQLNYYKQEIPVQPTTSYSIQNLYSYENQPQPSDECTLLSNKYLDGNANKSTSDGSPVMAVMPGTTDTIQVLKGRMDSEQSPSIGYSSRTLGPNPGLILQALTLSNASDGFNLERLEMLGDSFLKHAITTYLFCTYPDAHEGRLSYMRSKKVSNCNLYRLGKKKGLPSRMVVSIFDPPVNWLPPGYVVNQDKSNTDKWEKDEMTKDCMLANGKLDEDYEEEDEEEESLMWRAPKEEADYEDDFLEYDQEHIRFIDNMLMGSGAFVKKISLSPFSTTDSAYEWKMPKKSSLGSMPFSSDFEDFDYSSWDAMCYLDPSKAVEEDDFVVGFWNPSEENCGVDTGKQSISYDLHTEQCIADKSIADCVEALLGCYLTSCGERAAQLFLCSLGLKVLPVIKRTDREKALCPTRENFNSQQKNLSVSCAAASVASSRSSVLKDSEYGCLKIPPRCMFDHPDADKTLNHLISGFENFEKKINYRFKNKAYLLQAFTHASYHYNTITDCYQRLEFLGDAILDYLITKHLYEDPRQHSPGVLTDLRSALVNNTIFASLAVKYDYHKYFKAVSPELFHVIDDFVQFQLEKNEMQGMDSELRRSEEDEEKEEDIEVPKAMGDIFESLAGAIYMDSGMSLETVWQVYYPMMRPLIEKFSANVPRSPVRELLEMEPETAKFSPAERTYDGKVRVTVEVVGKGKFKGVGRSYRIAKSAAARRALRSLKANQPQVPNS
Large screens that a line does not name were inactive.

Cn1c(-c2ccc(F)cc2)cnc1NCc1cc(Br)ccc1F	Dicer inh 3.1
CSc1nc(-c2ccco2)nn1C(=O)c1ccc(C)cc1	Dicer inh 3.21
Cc1cc(C)c2nc(NCc3ccccc3O)sc2c1	none
Cc1cc(C)c(C(=O)O)c(CC(C)(C)C(=O)O)c1	none
O=C1c2ccccc2C(=O)N1C(CO)C(O)c1ccccc1 (centres undefined)	none
Cc1cc(C)cc(-c2nc(-c3ccccc3)no2)c1	Dicer inh 4.7
Nc1nc2c(c(=O)[nH]1)C(c1cccc(F)c1)CC(=O)N2 (centres undefined)	none
Fc1ccc(CN2CCCN(Cc3ccc(F)cc3)C2c2ccc3c(c2)CCO3)cc1	none
Nc1ccc(Cc2nc3cc4ccccc4cc3[nH]2)cc1	none
CNS(=O)(=O)c1ccccc1Sc1cccc2cccc(C(=O)O)c12	none
COc1ccc(Nc2n[nH]c(N)n2)cc1	Dicer inh 5.6
COc1ccc(-c2nc(-c3ccc(Cl)cc3)no2)cc1OC	none
COCCN1C(=O)C(=O)/C(=C(/O)c2ccccc2)C1c1ccccc1F (centres undefined)	none
Cc1nc(N2CCN(Cc3ccc4c(c3)OCO4)CC2)[nH]c(=O)c1C	Dicer inh 3.23
COc1ccc(C2Oc3ccccc3C3CC(c4ccccc4O)=NN32)cc1 (centres undefined)	none
Cc1nc2sc3c(NCC4CCCO4)ncnc3c2c2c1COC(C)(C)C2 (centres undefined)	none
CCOC(=O)C1=C(C)NC2=C(C(=O)CC(C)(C)C2)C1c1ccc(C(=O)OC)cc1 (centres undefined)	none
CCn1c2c(c(=O)[nH]c1=O)C(c1cccc(Cl)c1)C1=C(N2)c2ccccc2C1=O (centres undefined)	none
Cn1c(=O)c2c(ncn2CC(=O)N2CCCC2)n(C)c1=O	none
O=C(Nc1ccc(Cl)cc1Cl)Nc1cc(C(F)(F)F)ccc1N1CCOCC1	none
COc1ccc(-n2sc3c(c2=S)-c2ccccc2NC3(C)C)cc1OC	none
Clc1ccc(OCc2nc(-c3ccccc3)no2)cc1	none
Clc1ccc(-c2nc3ccccc3s2)cc1	none
O=C1C2CCCCC2=NN1c1ccccc1 (centres undefined)	none
COc1ccc(C2CC(C(F)(F)F)n3nc(C(N)=O)cc3N2)cc1OC (centres undefined)	none
O=C(Oc1cc(S(=O)(=O)c2ccccc2)ccc1[N+](=O)[O-])c1ccc(Cl)cc1	none
Cc1ccc(S(=O)(=O)C(C)C(=O)c2ccc(C)c(Cl)c2)cc1 (centres undefined)	none
CCCC1C2C(=O)N(c3ccccc3)C(=O)C2ON1c1ccc(Cl)c(Cl)c1 (centres undefined)	Dicer inh 7.22
CC1(C)Cc2nc(N3CCOCC3)c(C#N)cc2CO1	Dicer inh 4.2
CCOC(=O)c1c(-c2cccs2)nn(-c2ccc([N+](=O)[O-])cc2)c1N	none
CC(C)Cc1ccc(C(=O)C(C)N2CCN(c3ccc(C(F)(F)F)cn3)CC2)cc1 (centres undefined)	none
O=C(c1ccc(N2CCOCC2)nc1)N1CCOCC1	none
Cn1c(=O)c2c(ncn2CC(=O)NC2CCSC2=O)n(C)c1=O (centres undefined)	none
Cc1ncc(/C=C2\C(=O)Nc3ccccc32)[nH]1	none
COC(=O)c1ccc(Oc2cc(Cl)cc(Cl)c2)o1	none
O=C(CSc1nnc(-c2ccccc2)c(-c2ccccc2)n1)N1CCc2ccccc21	none
CCCCc1cc(C)c2nc(-c3ccc(OC)c(OC)c3)cc(C(=O)O)c2c1	none
Cc1ccc(NC(=S)N(C)C)cc1F	none
O=C1C(=O)N(CCCN2CCOCC2)C(c2ccccc2)/C1=C(\O)c1ccc(Br)cc1 (centres undefined)	none
COc1ccc(Nc2nc(-c3c(C)nc4ccccn34)cs2)cc1	Dicer inh 3.56
COc1cccc(=O)c2c(C)n(CC(=O)c3ccccc3)c(C)c12	Dicer inh 3.25
CCCc1cc(N2CCN(CCO)CC2)n2c(nc3ccccc32)c1C#N	none
CC1CCN(CCCCCOc2ccccc2Br)CC1	none
Oc1ccccc1N=CC=Nc1ccccc1O	none
COC(=O)C1=C(C)NC2=C(C(=O)CCC2)C1c1ccc(C#Cc2ccccc2)s1 (centres undefined)	Dicer inh 3.09
Cc1oc2ccc(NS(=O)(=O)c3ccccc3)cc2c1C(=O)O	Dicer inh 3.44
CN(C)S(=O)(=O)n1cc(/C=C/c2noc(-c3ccccc3O)n2)c2ccccc21	none
Cc1nn(C)c2c1S(=O)(=O)N=C(SCc1c(F)cccc1Cl)S2	none
OCC(CO)(CO)NC(=S)Nc1ccc(F)c(Cl)c1	none
Cc1ccc(C)c(C(=O)CSc2ncn[nH]2)c1	none
CN(C)CCN1C(=O)C(=O)/C(=C(/O)c2ccccc2)C1c1ccc(Br)cc1 (centres undefined)	none
O=C(Nc1sc2c(c1C(=O)O)CCCC2)c1ccco1	none
N#Cc1cnc(Sc2nnc(-c3ccco3)n2-c2ccccc2)nc1N	none
N/C(=N\NC(=S)Nc1ccccc1C(F)(F)F)c1ccccn1	Dicer inh 4.3
Cc1cc(Cl)ccc1Nc1nnc(-c2ccccc2Cl)s1	none
c1ccc(C2CN(Cc3ccco3)C(c3ccccc3)O2)cc1 (centres undefined)	Dicer inh 3.55
COc1cccc(C=Nc2ccc(S(=O)(=O)/N=C(N)/N=C/c3cccc(OC)c3O)cc2)c1O	none
COC(=O)CN(C(=O)c1ccccc1[N+](=O)[O-])C(C)(C)C	none
Cc1ccc2oc(-c3cccc(N)c3)nc2c1	none
O=c1ccc2ccc(O)c(O)c2o1	none
CCOC(=O)NC(=S)NCCc1c[nH]c2ccccc12	none
CC(=O)Nc1c(-c2ccccc2)oc2ccccc2c1=O	Dicer inh 3.3
O=C1C2C(c3ccccc3)OC3(C(=O)c4ccccc4C3=O)C2C(=O)N1c1cccc(F)c1 (centres undefined)	none
O=C1c2ccccc2C2(c3ccccc3)N1CCN2S(=O)(=O)c1cccc(C(F)(F)F)c1 (centres undefined)	none
COc1cccc(N2CCc3c(C)nc4ccc(Cl)cc4c32)c1	none
O=C(O)CCN1C(=O)c2cccc3cc([N+](=O)[O-])cc(c23)C1=O	none
CN(C)/C=C(\C#N)C(=O)NOCc1c(F)cccc1Cl	none
CC(=O)N1CCN(CCn2c(C)c3c(=O)n(-c4nc5ccccc5s4)[nH]c3cc2=O)CC1	none
O=C(NNC(=S)Nc1ccccc1C(F)(F)F)c1ccc(-c2ccc(Cl)cc2)s1	Dicer inh 4.3
O=C(O)c1ccc(C(=O)O)c(-c2nc3ccccc3s2)c1	none
C=C(C)CSc1nnc2c(n1)[nH]c1ccccc12	Dicer inh 3.6
CC1=C(C(=O)OCc2ccccc2)C(c2ccncc2)C2=C(CC(C)(C)CC2=O)N1 (centres undefined)	none
O=C(CC1(O)C(=O)Nc2ccccc21)c1ccccn1 (centres undefined)	none
Oc1ccccc1N=Nc1c(O)ccc2ccccc12	none
CC(=O)Nc1ccc(NS(=O)(=O)c2ccc(S(=O)(=O)c3ccccc3)s2)cc1	none
Cc1ccc2oc(-c3ccccc3)c(O)c(=O)c2c1	none
CCC(CNCCO)Nc1nc2c(c(=O)n(C)c(=O)n2C)n1C (centres undefined)	none
COc1ccccc1Nc1nc(-c2c(C)nc3ccccn23)cs1	none
CC(C)CC(=O)N[C@H](C(=O)N[C@H](C(=O)N[C@@H](CC(C)C)[C@@H](O)CC(=O)N[C@@H](C)C(=O)N[C@@H](CC(C)C)[C@@H](O)CC(=O)O)C(C)C)C(C)C	none
COc1ccc(-c2cc(C(F)(F)F)nc(SCCC(=O)N3CCCC3)n2)cc1	Dicer inh 3.26
CCOC(=O)c1sc(N2C(=O)c3oc4cc(C)c(C)cc4c(=O)c3C2c2cccc(O)c2)nc1C (centres undefined)	none
COc1cc(/C=C(\NC(C)=O)C(=O)O)cc(OC)c1OC	none
FC(F)(F)c1cc(N/N=C2/CCSc3sccc32)cc(C(F)(F)F)c1	none
CN1CCN(c2nc3c(c(=O)n(C)c(=O)n3C)n2Cc2cccc(F)c2)CC1	none
CCOc1ccc(Nc2nc3ccccc3c(=O)s2)cc1	none
